{
  "source": "PubChem BioAssay (Tox21)",
  "note": "Results filed as inconclusive are left out. Calls of active or inactive are those of the source. Calls follow the shape of the dose curve; as a rule, active = well fitted cell-killing curve with a large enough effect in the repeat runs; inconclusive = weak or mixed curves, or effect the other way; inactive = no such curve, though single readings can be large or run the other way. % is scaled to controls: 0 for no effect and ±100 for the full control effect.",
  "data": [
    {"assay": "qHTS assay to identify small molecule agonists of the estrogen receptor alpha (ER-alpha) signaling pathway in the presence of an antagonist - cell viability counter screen (AID 1259386);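 also: cells exposed to compounds for 22 h at 37 °C before the viability read; nearly all actives have a fitted effect of over 30% in size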", "conditions": "VM7Luc4E2 viability, CellTiter-Fluor fluorescence, 22 h; series mostly up to 92.4 µM", "from_the_text": "National Center for Advancing Translational Sciences [NCATS]\nNIH Chemical Genomics Center [NCGC]\nU.S. Environmental Protection Agency [EPA]\nNational Institutes of Environmental Health Sciences [NIEHS]\nNational Toxicology Program [NTP]\nU.S. Food and Drug Administration [FDA]\nEstrogen receptor (ER), a member of nuclear hormone receptor plays an important role in development, metabolic homeostasis and reproduction. Two subtypes of ER, ER-alpha and ER-beta, have similar expression patterns with some uniqueness in both types. Endocrine disrupting chemicals (EDCs) and their interactions with steroid hormone receptors like ER causes disruption of normal endocrine function. Therefore, it is important to understand the effect of environmental chemicals in ER signaling pathway. For identifying ER agonists, VM7Luc4E2 cell line has been used in the current assay.\nVM7Luc4E2 cell line (provided by Denison MS, University of California) endogenously expresses full-length ER-alpha and is stably transfected with a plasmid containing four estrogen responsive elements (ERE) upstream of a luciferase reporter gene. This current screening for measuring luciferase reporter gene activity using VM7Luc4E2 cells against Tox21 10K library collection is a confirmation study on agonist mode screening in presence of ER-antagonist (ICI-182,780) at 10.0nM final concentration. The cytotoxicity of the compounds was tested in parallel by measuring the cell viability using CellTiter-Fluor assay system (Promega, Madison, WI) in the same wells.\nTox21 Assay Protocol Summary:\nVM7Luc4E2 cells were cultured in phenol red free assay medium containing 10% charcoal stripped FBS for 5 days prior to the assay. The cells were dispensed at 4,000 cells in 4uL of assay medium per well into white wall/solid-bottom 1536-well plates (Corning Life Sciences, Corning, NY) using a Multidrop Combi (Thermo Fisher Scientific Inc., Waltham, MA) dispenser. After the assay plates were incubated at 37C and 5% CO2 for 24hr, 1uL of 10.0nM (final concentration) ICI-182,780 or assay buffer was added using two separate tips of Flying Reagent Dispenser (FRD, Aurora Discovery, San Diego, CA). Then 23nL of compounds dissolved in DMSO at 15 concentrations and positive controls or DMSO only was transferred to the assay plates by a Pintool station (Wako, San Diego, CA). The assay plates were incubated at 37C and 5% CO2 for 22hr. After 21hr incubation at 37C, 1uL/well CellTiter-Fluor reagent (Promega Corporation, Madison, WI) was added to each well using FRD and after 1hr incubation at 37C and 5% CO2, the fluorescence signal was measured on ViewLux plate reader (PerkinElmer, Shelton, CT).", "values": [
      {"smiles": "N[C@@H](Cc1ccc(O)cc1)C(=O)O", "activity change, negative = cytotoxicity": "1.69% [at 8.39 µM] (inactive)"},
      {"smiles": "CCCCCc1cccc(=O)o1", "outcome": "inactive"},
      {"smiles": "CSc1cnccn1", "outcome": "inactive"},
      {"smiles": "CC(=O)C1C(=O)C=C(C)OC1=O", "note": "(stereo not given)", "outcome": "inactive"},
      {"smiles": "[O-][n+]1cccc(/C(Cl)=N/OC[C@@H](O)CN2CCCCC2)c1", "outcome": "inactive"},
      {"smiles": "Cc1cccc(Cl)c1", "outcome": "inactive"},
      {"smiles": "CCCCC1CCC(O)CC1", "note": "(stereo not given)", "outcome": "inactive"},
      {"smiles": "COC(=O)c1ccccc1C(=O)O", "outcome": "inactive"},
      {"smiles": "CCOCCOCC", "outcome": "inactive"},
      {"smiles": "O=[N+]([O-])c1c(Cl)cc(Cl)cc1Cl", "outcome": "inactive"},
      {"smiles": "CC(O)CC(C)O", "note": "(stereo not given)", "outcome": "inactive"},
      {"smiles": "CN(C)CCOC(=O)C(c1ccccc1)C1(O)CCCC1", "note": "(stereo not given)", "outcome": "inactive"},
      {"smiles": "OC1(c2ccc(Cl)cc2)CCNCC1", "outcome": "inactive"},
      {"smiles": "O=C[O][Al]([O]C=O)[O]C=O", "outcome": "inactive"},
      {"smiles": "CC1(C)Oc2ccc(C#N)cc2[C@@H](N2CCCC2=O)[C@@H]1O", "outcome": "inactive"},
      {"smiles": "O=C1CCC(=O)N1Cl", "outcome": "inactive"},
      {"smiles": "CC(=O)CC(=O)Nc1ccc(C)cc1C", "outcome": "inactive"},
      {"smiles": "c1ccc(-c2nn[nH]n2)cc1", "outcome": "inactive"},
      {"smiles": "CCCCOCC(C)O", "note": "(stereo not given)", "outcome": "inactive"},
      {"smiles": "C=Cc1ccc(C(C)(C)C)cc1", "outcome": "inactive"},
      {"smiles": "C=C(C)[C@@H]1CC=C(C)CC1", "outcome": "inactive"},
      {"smiles": "CCCSSCCC", "outcome": "inactive"},
      {"smiles": "O=NN(CCCl)C(=O)NC1CCCCC1", "outcome": "inactive"},
      {"smiles": "COC(C)(OC)OC", "outcome": "inactive"},
      {"smiles": "COCCc1ccccn1", "outcome": "inactive"},
      {"smiles": "CC(N)CCCC(C)(C)O", "note": "(stereo not given)", "outcome": "inactive"},
      {"smiles": "Cn1c(=O)c2c(ncn2CCO)n(C)c1=O", "outcome": "inactive"},
      {"smiles": "Cc1ccc2c(c1)C(=O)c1ccccc1C2=O", "outcome": "inactive"},
      {"smiles": "ONc1ccccc1", "outcome": "inactive"},
      {"smiles": "CC(C)[C@H]1CC[C@H](C)C[C@@H]1O", "outcome": "inactive"},
      {"smiles": "C/C=C(\\C)C(=O)OCCc1ccccc1", "outcome": "inactive"},
      {"smiles": "N#CCC(=O)NN", "outcome": "inactive"},
      {"smiles": "CCCCCCCCCCCCCCCCCC#N", "outcome": "inactive"},
      {"smiles": "C=CCSSCCC", "outcome": "inactive"},
      {"smiles": "CC(=O)OCC(=O)Nc1cc(C#N)cc(NC(=O)COC(C)=O)c1Cl", "outcome": "inactive"},
      {"smiles": "CCC(C)OC(C)CC", "note": "(stereo not given)", "outcome": "inactive"},
      {"smiles": "O=C(CCCCC(=O)Nc1c(I)cc(I)c(C(=O)O)c1I)Nc1c(I)cc(I)c(C(=O)O)c1I", "outcome": "inactive"},
      {"smiles": "CC(C)COC(=O)c1ccccc1", "outcome": "inactive"},
      {"smiles": "CN(C)C(C)(C)CO", "outcome": "inactive"},
      {"smiles": "CC1(C)CC(OC(=O)CCCCCCCCC(=O)OC2CC(C)(C)NC(C)(C)C2)CC(C)(C)N1", "activity change, negative = cytotoxicity": "-0.743% [at 19 µM] (inactive)"}
    ]}
  ]
}
